Among the data in PubChem BioAssay (EPA / NIEHS) are outcome and AC50 values, retold here.

Records with an inconclusive call do not appear. Active and inactive are the calls of the source. Rule for the calls, unless noted: active = hit-call score of the fitted dose curve at least 0.9, where 1 is the maximum; inconclusive = response in the unintended direction; inactive = score below 0.9.

Test [1] concerns the target human RAR-related Orphan Receptor beta (RORb), RORB (gene 6096) (UniProt Q92753). Description: ATG_RORb_TRANS: Attagene TRANS-FACTORIAL HepG2 Assay for human RAR-related Orphan Receptor beta (RORb) (AID 2283010). The gist of the method: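 In this TRANS-format test, human HepG2 cells express chimeric NR-Gal4 fusion proteins driving GAL4-UAS reporters. After 24 h dosing, reporter transcripts are measured by fluorescent RT-PCR/capillary electrophoresis, with DMSO as negative control.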

Test [2] has as its target Retinoic acid receptor RXR-alpha (Homo sapiens) (UniProt P19793). As to the kind of experiment: ATG_RXRa_TRANS: Attagene TRANS-FACTORIAL HepG2 Assay for human Retinoid X Receptor alpha (RXRa) (AID 2283012). The gist of the method:
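Cells (HepG2) carried transiently transfected GAL4-responsive reporter units. Following a 24 h chemical incubation, reporter mRNA induction was read via RT-PCR fragment analysis; DMSO served as negative control and baseline.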

Test [3] concerns the target human Retinoid X Receptor beta (RXRb), RXRB (gene 6257) (UniProt P28702). Description: ATG_RXRb_TRANS: Attagene TRANS-FACTORIAL HepG2 Assay for human Retinoid X Receptor beta (RXRb) (AID 2283013). The gist of the method: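 Multiplexed TRANS reporter assay in HepG2; 24 h dosing; reporter mRNA by RT-PCR/CE fluorescence; gain-of-signal relative to DMSO.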
The target in test [4] is human Vitamin D Receptor (VDR), VDR (gene 7421) (UniProt P11473). As to the kind of experiment: ATG_VDR_TRANS: Attagene TRANS-FACTORIAL HepG2 Assay for human Vitamin D Receptor (VDR) (AID 2283022). An outline of the steps:
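HepG2 cells were transiently transfected with GAL4-UAS reporter units and a chimeric VDR-Gal4 construct, then dosed for 24 hours. Reporter mRNA was quantified by RT-PCR, fluorescent labeling, HpaI digestion and capillary electrophoresis; gain of signal analysed vs DMSO.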

In test [5] the target is human Thyroid Receptor alpha (THRa1), THRA (gene 7067) (UniProt P10827). As to the kind of experiment: ATG_THRa1_TRANS: Attagene TRANS-FACTORIAL HepG2 Assay for human Thyroid Receptor alpha (THRa1) (AID 2283014). An outline of the steps:
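HepG2 cells transiently transfected with chimeric NR-Gal4 and GAL4-UAS reporter units, dosed 24 h. Reporter mRNA quantified by RT-PCR, fluorescent labeling, HpaI digestion and capillary electrophoresis; gain-of-signal fit versus DMSO.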

Test [6] deals with human RAR-related Orphan Receptor gamma (RORg), RORC (gene 6097) (UniProt P51449). As to the kind of experiment: ATG_RORg_TRANS: Attagene TRANS-FACTORIAL HepG2 Assay for human RAR-related Orphan Receptor gamma (RORg) (AID 2283011). The gist of the method:
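HepG2 cells transiently transfected with GAL4-UAS reporter units and chimeric RORg-Gal4 construct; after 24 h chemical exposure, reporter mRNA measured by RT-PCR with fluorescent capillary electrophoresis, gain of signal fitted against DMSO.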

Read-out in test [7]: Interleukin-1 alpha (IL1a), IL1A (gene 3552)
As to the kind of experiment: BSK_BE3C_IL1a: BioMAP Diversity Plus: BE3C Assay for Interleukin-1 alpha (IL1a) Biomarker Activity (AID 2283016; active = hit-call score of the fitted dose curve at least 0.9, where 1 is the maximum; inactive = score below 0.9). The conditions noted are these: primary human bronchial epithelial cells; actives raise or lower the signal. An outline of the steps: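 Cultures of primary human bronchial epithelial cells receive test chemical. After 24 h, IL-1a is quantified by ELISA, while parallel wells are fixed in TCA and SRB-stained for total protein. Changes in either direction are fitted relative to DMSO.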

Read-out in test [8]: Monocyte Chemoattractant Protein-1 (MCP1), CCL2 (gene 6347)
Description: BSK_3C_MCP1: BioMAP Diversity Plus: 3C Assay for Monocyte Chemoattractant Protein-1 (MCP1) Biomarker Activity (AID 2283017; active = hit-call score of the fitted dose curve at least 0.9, where 1 is the maximum; inactive = score below 0.9). The conditions noted are these: primary human endothelial cells (HUVEC); actives raise or lower the signal. The gist of the method: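 Human umbilical vein endothelial cells (3C system) exposed to chemicals for 24 h; MCP-1 quantified by ELISA against the DMSO baseline with bidirectional fitting, and parallel SRB staining used to assess cytotoxicity.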

Read-out in test [9]: Human Leukocyte Antigen - DR isotype (HLADR), HLA-DRA (gene 3122)
Description: BSK_3C_HLADR: BioMAP Diversity Plus: 3C Assay for Human Leukocyte Antigen - DR isotype (HLADR) Biomarker Activity (AID 2283019; active = hit-call score of the fitted dose curve at least 0.9, where 1 is the maximum; inactive = score below 0.9). The conditions noted are these: primary human endothelial cells (HUVEC); actives raise or lower the signal. An outline of the steps: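 HUVEC monoculture, HLA-DR measured by ELISA 24 h after chemical dosing. Fitted bidirectionally against DMSO baseline; parallel SRB staining assessed cytotoxicity, with 3C proliferation read by SRB at 48 h.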

Read-out in test [10]: Monokine induced gamma interferon (MIG), CXCL9 (gene 4283)
Description: BSK_3C_MIG: BioMAP Diversity Plus: 3C Assay for Monokine induced gamma interferon (MIG) Biomarker Activity (AID 2283021; active = hit-call score of the fitted dose curve at least 0.9, where 1 is the maximum; inactive = score below 0.9). The conditions noted are these: primary human endothelial cells (HUVEC); actives raise or lower the signal. The gist of the method: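 After 24 h of treatment, human umbilical vein endothelial cultures (3C system) had their MIG biomarker level determined by ELISA, with DMSO serving as negative control.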

A short description of test [11]: BSK_3C_SRB: Viability Assessment in the BioMAP Diversity Plus: 3C Assay (AID 2283023; active = hit-call score of the fitted dose curve at least 0.9, where 1 is the maximum; inactive = score below 0.9;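 note: fitted both ways against DMSO so a hit may be signal rise or drop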). The conditions noted are these: primary human endothelial cells (HUVEC). The gist of the method:
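Human umbilical vein endothelial cells in the 3C system, treated 24 h. Total protein measured by 0.1% sulforhodamine B staining after 10% TCA fixation, read at 560 nm; bidirectional fit versus DMSO.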

Test [12] can be described thus: BSK_3C_Vis: BioMAP Diversity Plus: 3C Assay for Morphology Visualization (AID 2283025; active = hit-call score of the fitted dose curve at least 0.9, where 1 is the maximum; inactive = score below 0.9;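 note: fitted both ways so gain or loss versus DMSO counts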). The conditions noted are these: primary human endothelial cells (HUVEC). An outline of the steps: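 Endothelial cells from human umbilical vein were treated with test chemicals for 24 h and inspected by light microscopy for changes in cell conformation.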
Read-out in test [13]: Pselectin, SELP (gene 6403)
As to the kind of experiment: BSK_4H_Pselectin: BioMAP Diversity Plus: 4H Assay for Pselectin Biomarker Activity (AID 2283026; active = hit-call score of the fitted dose curve at least 0.9, where 1 is the maximum; inactive = score below 0.9). The conditions noted are these: primary human endothelial cells (HUVEC); actives raise or lower the signal. The gist of the method: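 Human vascular endothelium from umbilical vein; P-selectin measured by ELISA at 24 h post-dose, with cytotoxicity checked by sulforhodamine B total-protein staining in parallel cultures (0.1% SRB after 10% TCA fixation, read at 560 nm).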

A short description of test [14]: BSK_4H_SRB: Viability Assessment in the BioMAP Diversity Plus: 4H Assay (AID 2283027; active = hit-call score of the fitted dose curve at least 0.9, where 1 is the maximum; inactive = score below 0.9;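 note: cells exposed to compound for 24 h before staining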). The conditions noted are these: primary human endothelial cells (HUVEC). An outline of the steps: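 Absorbance at 560 nm of SRB-stained total protein served as the viability read-out in confluent primary human umbilical vein endothelium 24 h after chemical treatment. Curves were fitted bidirectionally against DMSO as negative control.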

Test [15] can be described thus: BSK_BE3C_SRB: Viability Assessment in the BioMAP Diversity Plus: BE3C Assay (AID 2283028; active = hit-call score of the fitted dose curve at least 0.9, where 1 is the maximum; inactive = score below 0.9). The conditions noted are these: primary human bronchial epithelial cells. An outline of the steps: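 Human bronchial epithelial primary cells in confluent culture, 24 h after chemical dosing; total protein by 0.1% SRB staining after 10% TCA fixation, read at 560 nm. Bidirectional fitting versus DMSO baseline.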

Read-out in test [16]: Thrombomodulin, THBD (gene 7056)
Description: BSK_3C_Thrombomodulin: BioMAP Diversity Plus: 3C Assay for Thrombomodulin Biomarker Activity (AID 2283029; active = hit-call score of the fitted dose curve at least 0.9, where 1 is the maximum; inactive = score below 0.9). The conditions noted are these: primary human endothelial cells (HUVEC); actives raise or lower the signal. The gist of the method:
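Thrombomodulin ELISA, human primary HUVEC, 24 h post-dose; data fitted in both directions relative to DMSO.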

Read-out in test [17]: E-selectin (Homo sapiens) (UniProt P16581)
As to the kind of experiment: BSK_3C_Eselectin: BioMAP Diversity Plus: 3C Assay for Eselectin Biomarker Activity (AID 2283015; active = hit-call score of the fitted dose curve at least 0.9, where 1 is the maximum; inactive = score below 0.9). The conditions noted are these: primary human endothelial cells (HUVEC); actives raise or lower the signal. The gist of the method:
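Primary human umbilical vein endothelial cells (3C system), read 24 h after compound addition; E-selectin measured by ELISA. Bidirectional curve fitting against DMSO baseline; cytotoxicity by parallel SRB total-protein staining.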

Sequence of human Thyroid Receptor alpha (THRa1), THRA (gene 7067) (P10827 whole entry, looked up, the tested form may be a part): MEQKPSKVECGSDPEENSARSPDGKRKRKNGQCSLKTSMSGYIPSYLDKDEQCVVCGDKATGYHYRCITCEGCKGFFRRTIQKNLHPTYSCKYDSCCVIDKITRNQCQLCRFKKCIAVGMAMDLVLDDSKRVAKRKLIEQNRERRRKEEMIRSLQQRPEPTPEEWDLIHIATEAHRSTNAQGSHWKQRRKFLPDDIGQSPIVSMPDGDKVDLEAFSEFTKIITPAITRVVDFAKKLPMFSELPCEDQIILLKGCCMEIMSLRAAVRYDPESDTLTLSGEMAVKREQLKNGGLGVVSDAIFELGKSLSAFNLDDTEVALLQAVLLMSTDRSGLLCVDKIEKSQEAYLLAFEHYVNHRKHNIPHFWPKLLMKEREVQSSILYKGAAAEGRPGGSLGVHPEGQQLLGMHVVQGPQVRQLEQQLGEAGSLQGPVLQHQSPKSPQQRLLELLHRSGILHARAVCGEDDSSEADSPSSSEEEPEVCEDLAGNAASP
Sequence of human RAR-related Orphan Receptor beta (RORb), RORB (gene 6096) (Q92753 whole entry, looked up, the tested form may be a part): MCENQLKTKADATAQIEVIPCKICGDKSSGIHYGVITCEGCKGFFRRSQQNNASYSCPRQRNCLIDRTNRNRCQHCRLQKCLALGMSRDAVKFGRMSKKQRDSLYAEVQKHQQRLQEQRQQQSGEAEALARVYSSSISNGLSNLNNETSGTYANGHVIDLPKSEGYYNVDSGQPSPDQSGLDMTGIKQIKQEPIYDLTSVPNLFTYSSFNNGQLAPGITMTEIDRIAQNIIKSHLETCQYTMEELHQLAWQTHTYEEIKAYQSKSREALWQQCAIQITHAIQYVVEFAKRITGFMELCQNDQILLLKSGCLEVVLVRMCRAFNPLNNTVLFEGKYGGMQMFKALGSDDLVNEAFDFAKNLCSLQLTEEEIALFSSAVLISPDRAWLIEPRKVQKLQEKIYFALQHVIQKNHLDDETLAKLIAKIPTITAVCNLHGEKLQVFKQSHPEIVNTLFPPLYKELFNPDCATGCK
Sequence of Retinoic acid receptor RXR-alpha (Homo sapiens) (P19793 whole entry, looked up, the tested form may be a part): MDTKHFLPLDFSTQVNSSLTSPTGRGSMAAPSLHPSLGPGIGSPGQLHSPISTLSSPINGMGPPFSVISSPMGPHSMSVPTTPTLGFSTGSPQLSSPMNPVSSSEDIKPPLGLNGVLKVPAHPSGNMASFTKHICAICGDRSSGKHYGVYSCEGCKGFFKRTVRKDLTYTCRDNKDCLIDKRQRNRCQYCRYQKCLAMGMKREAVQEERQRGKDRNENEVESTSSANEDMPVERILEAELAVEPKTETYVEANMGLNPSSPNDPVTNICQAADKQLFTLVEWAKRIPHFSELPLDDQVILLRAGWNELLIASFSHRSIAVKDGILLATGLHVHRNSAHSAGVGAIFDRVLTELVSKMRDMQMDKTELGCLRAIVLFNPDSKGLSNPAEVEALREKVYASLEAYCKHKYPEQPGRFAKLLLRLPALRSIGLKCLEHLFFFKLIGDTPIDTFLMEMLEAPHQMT
Sequence of human Vitamin D Receptor (VDR), VDR (gene 7421) (P11473 whole entry, looked up, the tested form may be a part): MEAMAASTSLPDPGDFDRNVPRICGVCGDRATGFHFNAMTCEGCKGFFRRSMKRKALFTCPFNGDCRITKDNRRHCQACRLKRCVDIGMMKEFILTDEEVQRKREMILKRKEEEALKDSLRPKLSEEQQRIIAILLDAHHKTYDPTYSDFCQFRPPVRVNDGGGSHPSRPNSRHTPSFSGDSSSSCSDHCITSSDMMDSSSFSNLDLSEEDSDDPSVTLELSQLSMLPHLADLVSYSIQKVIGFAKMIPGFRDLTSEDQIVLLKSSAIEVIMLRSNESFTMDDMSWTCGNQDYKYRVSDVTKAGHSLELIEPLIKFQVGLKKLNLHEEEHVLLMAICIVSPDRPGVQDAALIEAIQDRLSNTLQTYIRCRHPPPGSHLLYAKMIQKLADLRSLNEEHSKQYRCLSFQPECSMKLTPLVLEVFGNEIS
Sequence of human Retinoid X Receptor beta (RXRb), RXRB (gene 6257) (P28702 whole entry, looked up): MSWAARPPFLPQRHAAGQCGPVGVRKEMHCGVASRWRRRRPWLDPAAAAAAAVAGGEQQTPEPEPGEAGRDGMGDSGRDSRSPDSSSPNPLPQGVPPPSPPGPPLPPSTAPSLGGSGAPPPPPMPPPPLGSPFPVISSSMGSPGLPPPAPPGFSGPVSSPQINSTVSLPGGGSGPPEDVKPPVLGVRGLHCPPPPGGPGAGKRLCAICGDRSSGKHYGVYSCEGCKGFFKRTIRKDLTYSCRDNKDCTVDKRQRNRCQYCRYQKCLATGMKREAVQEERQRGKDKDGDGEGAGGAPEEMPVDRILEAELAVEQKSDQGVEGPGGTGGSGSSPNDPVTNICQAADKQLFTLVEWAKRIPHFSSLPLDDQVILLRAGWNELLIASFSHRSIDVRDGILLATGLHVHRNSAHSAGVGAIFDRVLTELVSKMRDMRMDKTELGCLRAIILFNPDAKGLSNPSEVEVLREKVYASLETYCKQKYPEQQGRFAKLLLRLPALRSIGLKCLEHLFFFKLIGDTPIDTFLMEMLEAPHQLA
Sequence of E-selectin (Homo sapiens) (P16581 whole entry, looked up): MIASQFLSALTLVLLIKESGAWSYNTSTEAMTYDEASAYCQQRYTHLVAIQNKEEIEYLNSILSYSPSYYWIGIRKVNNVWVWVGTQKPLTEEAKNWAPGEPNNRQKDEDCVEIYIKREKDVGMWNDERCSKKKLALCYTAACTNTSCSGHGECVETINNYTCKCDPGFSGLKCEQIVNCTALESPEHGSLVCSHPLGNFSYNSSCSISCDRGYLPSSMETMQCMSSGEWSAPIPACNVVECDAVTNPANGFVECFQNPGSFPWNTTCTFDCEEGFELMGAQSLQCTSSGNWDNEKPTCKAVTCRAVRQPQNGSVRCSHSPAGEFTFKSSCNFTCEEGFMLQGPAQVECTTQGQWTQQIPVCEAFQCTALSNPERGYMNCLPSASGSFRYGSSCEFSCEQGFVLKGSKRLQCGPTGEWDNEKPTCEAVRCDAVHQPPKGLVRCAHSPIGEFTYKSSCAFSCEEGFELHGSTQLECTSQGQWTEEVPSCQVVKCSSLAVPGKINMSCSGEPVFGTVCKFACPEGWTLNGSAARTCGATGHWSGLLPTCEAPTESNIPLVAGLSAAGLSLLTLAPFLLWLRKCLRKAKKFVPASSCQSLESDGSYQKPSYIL
Sequence of human RAR-related Orphan Receptor gamma (RORg), RORC (gene 6097) (P51449 whole entry, looked up, the tested form may be a part): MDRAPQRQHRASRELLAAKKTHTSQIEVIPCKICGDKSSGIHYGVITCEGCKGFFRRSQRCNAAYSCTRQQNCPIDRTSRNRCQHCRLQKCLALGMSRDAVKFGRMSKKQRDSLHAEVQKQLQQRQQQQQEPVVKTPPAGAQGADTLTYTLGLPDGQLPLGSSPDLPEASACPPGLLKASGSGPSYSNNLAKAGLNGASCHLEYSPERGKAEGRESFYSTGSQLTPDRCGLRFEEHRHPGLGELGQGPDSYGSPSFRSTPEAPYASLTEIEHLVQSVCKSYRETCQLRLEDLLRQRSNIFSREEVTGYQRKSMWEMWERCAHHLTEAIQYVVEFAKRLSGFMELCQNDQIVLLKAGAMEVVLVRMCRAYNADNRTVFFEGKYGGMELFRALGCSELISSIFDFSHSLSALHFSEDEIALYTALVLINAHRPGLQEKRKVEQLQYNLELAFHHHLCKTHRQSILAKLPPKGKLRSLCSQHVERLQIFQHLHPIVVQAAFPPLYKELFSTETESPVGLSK

For `CC(=O)OCc1ccccc1`, the call in test [1], in test [2], in test [3] and in test [4] was inactive.

`Cc1c(Cl)cccc1Cl`: the call in [1], in test [2] and in [5] was inactive.

In the case of `COC(=O)CC(C)CCC=C(C)C` (stereo unspecified), the outcome in test [1], in test [2], in test [3] and in test [4] was inactive.

For the compound `CCCc1ccc(O)c(OC)c1`, the result in [1], in test [2], in test [3] and in test [4] was inactive.

Turning to `CCCCCC(=O)OCC`, the call in test [1], in test [2] and in [3] was inactive.

For `CC(=O)OC/C=C(/C)CCC=C(C)C`, the result in [1], in test [2] and in [3] was inactive.

For the compound `C=Cc1ccc(OC(C)=O)cc1`, the compound was called inactive in test [1], in test [2], in test [3], in test [5] and in test [4].

Consider `OCCCc1ccccc1`, for which the outcome in test [1], in test [2], in [3] and in test [4] was inactive.

For `CO[Si](CCCS)(OC)OC`, the compound was classed as inactive in [1], in test [2], in test [3] and in test [5].

`CC(C)(C)C1CCC(=O)CC1`: the call in test [1], in [2], in test [3] and in test [4] was inactive.

`CC(C)(C)N`: the result in test [1], in test [2], in test [3] and in [4] was inactive.

Regarding `CC(C)C(=O)OCCOc1ccccc1`, the compound was classed as inactive in [1], in test [6] and in test [4].

Turning to `CC1=CC=C(C(C)C)CC1`, the call in test [1], in [2], in test [3], in test [7], in test [8] and in [9] was inactive. In addition, the outcome in test [10], in test [11], in [12], in test [13], in [14] and in [15] was inactive. The outcome in test [16] was inactive.

Usually AC50 stands for the concentration giving half of the maximal activity seen. With `CCCCCC[C@@H](O)C/C=C\CCCCCCCC(=O)OCC(O)CO` (stereo partly specified), the outcome in test [1], in [2], in test [5] and in [4] was inactive. The concentration at half-maximal activity (AC50) in [3] is 85000 nM (active).

Regarding `N#CC1(N)CCCCC1`, the compound was called inactive in test [1], in test [2] and in [3].

With `CC(c1cc(C(C)(C)C)cc(C(C)(C)C)c1O)c1cc(C(C)(C)C)cc(C(C)(C)C)c1O`, the compound was classed as inactive in [1], in test [2], in test [5], in test [7], in test [8] and in test [9]. The result in test [10], in test [11], in test [12], in test [14], in [15] and in test [16] was inactive. The half-maximal activity concentration (AC50) in test [3] was 1830 nM (active); in [17], 1210 nM (active); in test [13] it was 965 nM (active).
